From PubChem BioAssay (NCI) come the findings set out here.

Several values for one entry are separate records, joined by “and”; a condition that tells them apart may be missing. Identical values can stand only once. About 79,000 compounds went through this panel and 15% of them were active in at least one assay; those are over-represented in the sample as a whole. Where a structure was tested more than once in an assay, its records may differ in their call. Activity calls are given as the source filed them. No stated cut-off is given here; in the data, active means growth inhibition above about 70%; inactive means the rest.

The assay in a line: NCI Yeast Anticancer Drug Screen. Data for the mlh1 rad18 strain (AID 175). Particulars: S. cerevisiae mlh1 rad18 strain growth inhibition, stronger effect = higher value. The protocol:
Growth inhibition of yeast strains with defined genetic alterations is measured as a screen for potential anti-cancer activity. Selected strains with alterations in DNA damage repair or cell cycle control were exposed to compounds and growth inhibition was measured relative to vehicle treated controls. The strain used in this assay is mlh1 rad18

The mark [1] stands for this setting: at 5.0 µM (retest, dose inferred, filed as 0.5).
Where [2] appears, read: at 50.0 µM (retest, dose inferred, filed as 5.0).

Consider `Clc1ccc2c(c1)[nH]c1c2nc2ccccn21`, for which the growth inhibition under setting [1] was 11% (inactive); the growth inhibition under setting [2] was 98% (active); the growth inhibition (at 50.0 µM) is -14.4% (inactive) and 80.4% (active).

For the compound `CC(C)(C)OC(=O)NCCc1cccc2c1oc1c(CCC(=O)O)cccc12`, the growth inhibition is, setting by setting: under setting [1], -7% (inactive); under setting [2], 96% (active); (at 50.0 µM) 83.5% (active).

For `CSc1ncnc2c1ncn2C1OC(CO)C(O)C1O` (configuration not stated), the growth inhibition under setting [1] was 14% (inactive); the growth inhibition under setting [2] is 0% (inactive); the growth inhibition (at 50.0 µM) was -10.1% (inactive) and 1.6% (inactive).

With `Nc1nc(-c2ccccn2)cc2ccccc12`, the growth inhibition is, setting by setting: under setting [1], 29% (inactive); under setting [2], 85% (active); (at 50.0 µM) 11.1% (inactive).

In the case of `O=C1CSC(=S)N1c1ccc(F)c(F)c1`, the growth inhibition is, setting by setting: under setting [1], -3% (inactive); under setting [2], 95% (active); (at 50.0 µM) 96.4% (active).

With `OC(CF)(c1ccc(Cl)cc1)c1ccc(Cl)cc1`, the growth inhibition under setting [1] was 39% (inactive), the growth inhibition under setting [2] is 75% (active) and the growth inhibition (at 50.0 µM) is 89% (active).

Regarding `CCCCCCCCCCCCOS(=O)(=O)O`, the growth inhibition under setting [1] was -17% (inactive); the growth inhibition under setting [2] was 29% (inactive); the growth inhibition (at 50.0 µM) is -2.05% (inactive) and 98.2% (active) and 55.9% (inactive).

For `Cc1ccc(CC(=O)c2c(C)[nH]c3ccccc23)cc1C`, the growth inhibition was 20% (inactive) under setting [1], 8% (inactive) under setting [2] and 97% (active) (at 50.0 µM).

As to `C[N+]1(C)CCC(c2ccccc2)(c2ccccc2)C(=O)C1`, the growth inhibition runs as follows: under setting [1], -10% (inactive); under setting [2], -14% (inactive); (at 50.0 µM) 24.1% (inactive) and -10.6% (inactive).

`COC(=O)C(CC(C)=O)CS(=O)(=O)CC(=O)C(=O)Nc1cccc([N+](=O)[O-])c1` (configuration not stated): the growth inhibition is -2% (inactive) under setting [1], 98% (active) under setting [2] and 99.2% (active) (at 50.0 µM).

With `COc1ccc(/C=C/C(=O)CCN2CCN(CCC(=O)/C=C/c3ccc(OC)cc3)CC2)cc1`, the growth inhibition is -5% (inactive) under setting [1], 98% (active) under setting [2] and 91.5% (active) (at 50.0 µM).

With `c1ccc2nc3c(ccc4ccccc43)cc2c1`, the growth inhibition reads like this: under setting [1], 20% (inactive); under setting [2], 49% (inactive); (at 50.0 µM) 83% (active).

As to `COc1cc(NCCCCCCC2CCCCN2)c2ncccc2c1` (configuration not stated), the growth inhibition is, setting by setting: under setting [1], 3% (inactive) and 2% (inactive); under setting [2], 89% (active) and 78% (active); (at 50.0 µM) 61% (inactive) and 94.5% (active).

`CCCn1cnc2c(SCc3ccc(Cl)cc3)nc(N)nc21`: the growth inhibition under setting [1] is -6% (inactive), the growth inhibition under setting [2] is 36% (inactive) and the growth inhibition (at 50.0 µM) was 98% (active).
